# Source: publication doi:10.1101/2024.03.05.583629
# Target: pT7_6His-AlfaTag-ZIF268 (human, UniProt P18146 335-423)
# Assay: PADIT-seq
# Conditions: dsDNA, one strand shown
row,Sequence,binding signal [log2FC]
1,CTCGAGGATATCAAGATCTGGCCTCGGCCGCCCACCCGGAACCTCTAGCTAGCCGACTCACTATAGGGATAATCGCCCTGAGCAAAGACC,0.112 ± 0.113
2,CTCGAGGATATCAAGATCTGGCCTCGGCCTCCCACGCGGAACCTCTAGCTAGCCGACTCACTATAGGGATAATCGCCCTGAGCAAAGACC,1.28 ± 0.0958
3,CTCGAGGATATCAAGATCTGGCCTCGGCCGCGGTCGCGGAACCTCTAGCTAGCCGACTCACTATAGGGATAATCGCCCTGAGCAAAGACC,0.00429 ± 0.0911
4,CTCGAGGATATCAAGATCTGGCCTCGGCCGCCCGCGCGGAACCTCTAGCTAGCCGACTCACTATAGGGATAATCGCCCTGAGCAAAGACC,0.122 ± 0.126
5,CTCGAGGATATCAAGATCTGGCCTCGGCCGCCCAAACGGAACCTCTAGCTAGCCGACTCACTATAGGGATAATCGCCCTGAGCAAAGACC,0.0706 ± 0.0989
6,CTCGAGGATATCAAGATCTGGCCTCGGCCGCCCACGCGGAACCTCTAGCTAGCCGACTCACTATAGGGATAATCGCCCTGAGCAAAGACC,2.69 ± 0.0695
7,CTCGAGGATATCAAGATCTGGCCTCGGCGCGTGGGGCGGAACCTCTAGCTAGCCGACTCACTATAGGGATAATCGCCCTGAGCAAAGACC,0.735 ± 0.107
8,CTCGAGGATATCAAGATCTGGCCTCGGCTACCCACGCGGAACCTCTAGCTAGCCGACTCACTATAGGGATAATCGCCCTGAGCAAAGACC,0.362 ± 0.0981
9,CTCGAGGATATCAAGATCTGGCCTCGGCATGTGGGCGGGAACCTCTAGCTAGCCGACTCACTATAGGGATAATCGCCCTGAGCAAAGACC,2.94 ± 0.0778
10,CTCGAGGATATCAAGATCTGGCCTCGGCGCGCCACGCGGAACCTCTAGCTAGCCGACTCACTATAGGGATAATCGCCCTGAGCAAAGACC,0.0182 ± 0.0932
11,CTCGAGGATATCAAGATCTGGCCTCGGCGCGTGGAGAGGAACCTCTAGCTAGCCGACTCACTATAGGGATAATCGCCCTGAGCAAAGACC,0.18 ± 0.105
12,CTCGAGGATATCAAGATCTGGCCTCGGCGCGTGGGAAGGAACCTCTAGCTAGCCGACTCACTATAGGGATAATCGCCCTGAGCAAAGACC,2.03 ± 0.0894
13,CTCGAGGATATCAAGATCTGGCCTCGGCCGCACACGCGGAACCTCTAGCTAGCCGACTCACTATAGGGATAATCGCCCTGAGCAAAGACC,0.422 ± 0.0927
14,CTCGAGGATATCAAGATCTGGCCTCGGCGCGTGGTGTGGAACCTCTAGCTAGCCGACTCACTATAGGGATAATCGCCCTGAGCAAAGACC,0.166 ± 0.105
15,CTCGAGGATATCAAGATCTGGCCTCGGCCGCCAACGCGGAACCTCTAGCTAGCCGACTCACTATAGGGATAATCGCCCTGAGCAAAGACC,0.204 ± 0.0826
16,CTCGAGGATATCAAGATCTGGCCTCGGCGCGTCGGCGGGAACCTCTAGCTAGCCGACTCACTATAGGGATAATCGCCCTGAGCAAAGACC,0.627 ± 0.116
17,CTCGAGGATATCAAGATCTGGCCTCGGCGCGTGGGTGGGAACCTCTAGCTAGCCGACTCACTATAGGGATAATCGCCCTGAGCAAAGACC,4.08 ± 0.0892
18,CTCGAGGATATCAAGATCTGGCCTCGGCGCGGTGGCGGGAACCTCTAGCTAGCCGACTCACTATAGGGATAATCGCCCTGAGCAAAGACC,0.175 ± 0.118
19,CTCGAGGATATCAAGATCTGGCCTCGGCGCGTGGCCCGGAACCTCTAGCTAGCCGACTCACTATAGGGATAATCGCCCTGAGCAAAGACC,0.0738 ± 0.102
20,CTCGAGGATATCAAGATCTGGCCTCGGCCGCCCAGACGGAACCTCTAGCTAGCCGACTCACTATAGGGATAATCGCCCTGAGCAAAGACC,0.0722 ± 0.0958

row,Sequence,binding signal [log2FC]
1,CTCGAGGATATCAAGATCTGGCCTCGGCCGCCCACAAGGAACCTCTAGCTAGCCGACTCACTATAGGGATAATCGCCCTGAGCAAAGACC,0.545 ± 0.102
2,CTCGAGGATATCAAGATCTGGCCTCGGCCGCCCTCGCGGAACCTCTAGCTAGCCGACTCACTATAGGGATAATCGCCCTGAGCAAAGACC,0.0695 ± 0.102
3,CTCGAGGATATCAAGATCTGGCCTCGGCCGCCCACTCGGAACCTCTAGCTAGCCGACTCACTATAGGGATAATCGCCCTGAGCAAAGACC,0.873 ± 0.0842
4,CTCGAGGATATCAAGATCTGGCCTCGGCGCGTGGGGGGGAACCTCTAGCTAGCCGACTCACTATAGGGATAATCGCCCTGAGCAAAGACC,1.28 ± 0.104
5,CTCGAGGATATCAAGATCTGGCCTCGGCTGGTGGGCGGGAACCTCTAGCTAGCCGACTCACTATAGGGATAATCGCCCTGAGCAAAGACC,1.81 ± 0.0735
6,CTCGAGGATATCAAGATCTGGCCTCGGCCGCCCAAGGGGAACCTCTAGCTAGCCGACTCACTATAGGGATAATCGCCCTGAGCAAAGACC,0.0235 ± 0.109
7,CTCGAGGATATCAAGATCTGGCCTCGGCACATGGGCGGGAACCTCTAGCTAGCCGACTCACTATAGGGATAATCGCCCTGAGCAAAGACC,0.18 ± 0.0881
8,CTCGAGGATATCAAGATCTGGCCTCGGCGCGTGGTCTGGAACCTCTAGCTAGCCGACTCACTATAGGGATAATCGCCCTGAGCAAAGACC,0.117 ± 0.101
9,CTCGAGGATATCAAGATCTGGCCTCGGCGCGTGGATTGGAACCTCTAGCTAGCCGACTCACTATAGGGATAATCGCCCTGAGCAAAGACC,0.000823 ± 0.102
10,CTCGAGGATATCAAGATCTGGCCTCGGCACCTGGGCGGGAACCTCTAGCTAGCCGACTCACTATAGGGATAATCGCCCTGAGCAAAGACC,0.068 ± 0.0997
11,CTCGAGGATATCAAGATCTGGCCTCGGCGCGTCAGCGGGAACCTCTAGCTAGCCGACTCACTATAGGGATAATCGCCCTGAGCAAAGACC,0.0878 ± 0.104
12,CTCGAGGATATCAAGATCTGGCCTCGGCGCGTGGGCGGGAACCTCTAGCTAGCCGACTCACTATAGGGATAATCGCCCTGAGCAAAGACC,4.32 ± 0.0557
13,CTCGAGGATATCAAGATCTGGCCTCGGCCGCCCAAAAGGAACCTCTAGCTAGCCGACTCACTATAGGGATAATCGCCCTGAGCAAAGACC,0.0465 ± 0.0996
14,CTCGAGGATATCAAGATCTGGCCTCGGCCTGTGGGCGGGAACCTCTAGCTAGCCGACTCACTATAGGGATAATCGCCCTGAGCAAAGACC,2.23 ± 0.0754
15,CTCGAGGATATCAAGATCTGGCCTCGGCGCGTGGTCGGGAACCTCTAGCTAGCCGACTCACTATAGGGATAATCGCCCTGAGCAAAGACC,0.471 ± 0.1
16,CTCGAGGATATCAAGATCTGGCCTCGGCGCGTGGGGAGGAACCTCTAGCTAGCCGACTCACTATAGGGATAATCGCCCTGAGCAAAGACC,0.871 ± 0.0966
17,CTCGAGGATATCAAGATCTGGCCTCGGCGCGTGGTGCGGAACCTCTAGCTAGCCGACTCACTATAGGGATAATCGCCCTGAGCAAAGACC,0.41 ± 0.0906
18,CTCGAGGATATCAAGATCTGGCCTCGGCGCGTGGAAAGGAACCTCTAGCTAGCCGACTCACTATAGGGATAATCGCCCTGAGCAAAGACC,0.108 ± 0.113
19,CTCGAGGATATCAAGATCTGGCCTCGGCGGCCCACGCGGAACCTCTAGCTAGCCGACTCACTATAGGGATAATCGCCCTGAGCAAAGACC,0.55 ± 0.0922
